Structures are written as SMILES. Structures can show the parent of a compound that is named as a salt.

For the assay, the system named is Vibrio cholerae. Nature of the assay: growth AUC normalised to DMSO control (fraction of control); higher = less growth inhibition, active = hit call of the paper. Particulars: 20 µM;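 active = AUC significantly below DMSO controls by Student t-fit with adjusted P under 0.01; inactive = not significantly reduced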. Put shortly:
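Pathogens were passaged twice under anaerobic conditions, then inoculated into pre-reduced mGAM plates at a starting OD578 of 0.01, with compound at 20 μM and 1% DMSO, and sealed with breathable membranes. For Haemophilus parainfluenzae, the medium was supplemented with hemin and NAD. OD578 was read every hour for 24 h in three biological replicates. Growth-curve AUC was calculated by the trapezoidal rule up to the exponential-to-stationary transition and normalised to DMSO controls on the same plate.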
Turning to `Cc1ccc(S(=O)(=O)NC(=O)NN2CC3CCCC3C2)cc1` (stereo not drawn) [Gliclazide], the “growth AUC normalised to DMSO control” value was 1.02 (inactive). In the case of `O=c1[nH]cc(F)c(=O)[nH]1` [5-fluorouracil] it was 0.942 (inactive).

In the case of `COC(=O)C1=C(C)NC(C)=C(C(=O)OC)C1c1ccccc1[N+](=O)[O-]` [Nifedipine], the “growth AUC normalised to DMSO control” value was 0.971 (inactive). Consider `COc1ccc(CN(CCN(C)C)c2ccccn2)cc1` [Pyrilamine maleate], for which the “growth AUC normalised to DMSO control” value was 0.969 (inactive). `Cc1c(Cl)cccc1Nc1ccccc1C(=O)O` [Tolfenamic acid]: the “growth AUC normalised to DMSO control” value is 0.901 (inactive). For `C[C@@](Cc1ccc(O)c(O)c1)(NN)C(=O)O` [Carbidopa] the value was 0.996 (inactive); for `CCN(CC)CCCC(C)Nc1ccnc2cc(Cl)ccc12` (stereo not drawn) [Chloroquine diphosphate], 1.01 (inactive); for `c1ccc(-c2ccc(C(c3ccccc3)n3ccnc3)cc2)cc1` (stereo not drawn) [Bifonazole], 1 (inactive). As for `C[C@H](CS)C(=O)N1CCC[C@H]1C(=O)O` [Captopril], the “growth AUC normalised to DMSO control” value is 0.995 (inactive). For `Nc1ccc(C(=O)NCC(=O)O)cc1` [Aminohippuric acid] the value was 0.998 (inactive); for `CC(C(=O)O)c1ccc(N2Cc3ccccc3C2=O)cc1` (stereo not drawn) [Indoprofen], 1.03 (inactive); for `CO[C@@]1(NC(=O)Cc2cccs2)C(=O)N2C(C(=O)O)=C(COC(N)=O)CS[C@@H]21` [Cefoxitin sodium salt], 0.307 (active). In the case of `CN1CCN(CCCN2c3ccccc3Sc3ccc(C(F)(F)F)cc32)CC1` [Trifluoperazine dihydrochloride] it was 1.01 (inactive).

The record behind these values is the supplement of paper PMC12350171.
